Consider 40 sequences from the OligoGym collection.
Further: reference of the scale not given here.

One assay concerns the target LMO4. Kind of assay: pooled miR-30 sensor sort-seq; sequence = guide strand. Conditions: shRNA.
As to TTAAGATGATACACATTGCCTT, the sensor-assay potency score (higher = more potent) is -0.509.
Still for that read-out and setting: next, TAGTGGATTGCTCTGAAGTGAA: -0.987.
Still for that read-out and setting: the result for TAGTGAAACCGATCTCCCGGGA reads -0.538; that for TGGTGTAACAGGACGTGCCGAT, -0.601; that for TTGGTGTAACAGGACGTGCCGA, -0.708.

In the next assay the target is LNPEP. The assay is described as above. Conditions: shRNA.
With TTGAATAGATGCATAGCTGTGA, the sensor-assay potency score (higher = more potent) is 0.497.
The same measure, in the same setting: the result for TTATAGATGAGGTCTGTCTGAA reads 0.0575; that for TTTCTCATTACTTTCATCTGTG, 0.22.
Still for that read-out and setting: next, TTCTCTTTGACAAAATCCCATG: -1.18; TTTCTTGGCTTGAAACTGCTGA: 0.246.
Still for that read-out and setting: next, TTGAATAATTTCTTCCTTCAGT: -0.0999.
TACAGAAACAGCAACCACGATG had a sensor-assay potency score (higher = more potent) of -0.798.
Still for that read-out and setting: the result for TACTGTGTCAGTAACTTTCTGG reads 0.276.
Same read-out and setting: the result for TTCTGTACAAGCTTATTCCAGT reads -0.169; that for TTGTTGTATAAAAAGTTCCTTT, -0.495.
Still for that read-out and setting: the result for TAAATAACTACATACTGCCCAA reads -0.52; that for TTTTGTTCTTCTCTGCTTCAGA, -0.123.

The target of a further assay is LNX1. The assay is described as above. Conditions: shRNA.
TTGAGAATCACATGAAAGCTGT showed a sensor-assay potency score (higher = more potent) of 0.307.
Same read-out and setting: the result for TAGATGATCATACTTTTCCTGA reads -0.507; that for TTGGATAATGATATGGACCAGT, -0.0255.
Still for that read-out and setting: next, TTTTTGGATATTTACCACCTTC: -0.64; TTGAGTACTATCGAGGATGATG: -0.956; TTACAGTTATACAAGCACCGTG: -0.215.
Same read-out and setting: the result for TTTATTCTTCCATCTCTGCTTA reads 0.44; that for TACAGTTATACAAGCACCGTGG, -0.0834; that for TAATACAATATCTTTACAGTTA, -0.86.
In turn, AAAGCTTTGAGTACTATCGAGG showed a sensor-assay potency score (higher = more potent) of -0.642.
The same measure, in the same setting: the result for TAGTTAGAGTAATTCTTCCTTT reads -0.396.
TTCTTCGTAATACAATATCTTT returned a sensor-assay potency score (higher = more potent) of -1.2.

The target of another assay is LONP1. The assay is described as above. Conditions: shRNA.
In turn, TGAAGCGGAAGTACTCTCGGTT yielded a sensor-assay potency score (higher = more potent) of -0.124.
Still for that read-out and setting: the result for ATCCTTGTCGTCCTTCTCCAGG reads -1.37.
Same read-out and setting: the result for TTCAAGGCAATGATGTCCCGGA reads -0.021; that for ATCTGCAGCACTGACTCCCTGT, -0.477; that for TAGAAGTCCTTCTTGTTCTCGG, 0.532.
Same read-out and setting: the result for AAACACTGGATGATCTTCCCGG reads 0.233; that for TAACACCTTCTCCACTTGCTTC, -1.18.
As to TTGCGGACACCGCTCTCGCGGC, the sensor-assay potency score (higher = more potent) is -1.33.
The same measure, in the same setting: the result for TTCAAATTCCTTCTTCAGCAGG reads -0.339.
The same measure, in the same setting: next, TCGTCGATGAGGATCAGGGGGT: -0.954.
The same measure, in the same setting: next, TCTCTCTTTAGAAAGACGCCGA: -0.565.
